# Compounds with a hit are over-represented: about 1.6% of the library has one in this group of screens.
# HTR5A inv ag: HTR5A inverse agonists in luminescence cell assay, primary screen, counter-screen for OPRM1-OPRD1 heterodimer inverse agonist project, full-deck HTS; 5-hydroxytryptamine receptor 5A (Homo sapiens), P47898; HTR5A cell line, inverse agonism; inhibition, % at 9.3 µM; 340,000 compounds, 0.083% hits; AID 504634, 2011; in the data active = inhibition mostly above about 23%, no sharp cut-off; inactive = mostly below about 18%;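 note: 0% = cells with DMSO and 100% = no-cell wells with DMSO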
# OPRM1-OPRD1 ag: agonists of OPRM1-OPRD1 heterodimerization, primary screen, cell-based, luminescence. cells. AID 504326, 2011. Mu-type opioid receptor (Homo sapiens) + Delta-type opioid receptor (Homo sapiens), …. activation, % at 9.3 µM. 340,000 compounds, 0.3% hits; in the data active = activation above about 18%;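 note: 0% = vehicle-treated cells and 100% = reference agonist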
# HTR5A ag ctr: HTR5A agonists in luminescence cell assay, primary screen, counter-screen for OPRM1-OPRD1 heterodimer agonist project, full-deck HTS; 5-hydroxytryptamine receptor 5A (Homo sapiens), P47898; cell-based; activation, % at 9.3 µM; 340,000 compounds, 0.61% hits; AID 504692, 2011; in the data active = activation mostly above about 9.5%, no sharp cut-off; inactive = mostly below about 7.6%;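 note: 0% = cells with vehicle only and 100% = reference agonist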
# NALP1 inh: NALP1 inflammasome inhibitors in reconstituted yeast, colorimetric, S. cerevisiae, triplicate retest | S. cerevisiae NALP1/ASC/caspase-1 growth, X-gal OD620, 72 h | inhibition, % at 10 µM | 280,000 compounds, 0.61% hits | AID 2071, 2009; in the data active = inhibition mostly above about 24%, no sharp cut-off; inactive = mostly below about 32%
# OPRM1-OPRD1 inv: inverse agonists of MOR-DOR heterodimerization, primary screen, cell-based, luminescence. 340,000 compounds, 0.21% hits. cell-based MOR-DOR heterodimer luminescence, inverse agonism. inhibition, % at 9.3 µM; in the data active = inhibition above about 22%, passing the limit was not always enough;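 note: 0% = cells with DMSO and 100% = wells without cells with DMSO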
# PolyA inhibitor: polyadenylation inhibitors in yeast reporter cells, primary screen, luminescence, S. cerevisiae | activity score, % at 12 µM | 300,000 compounds, 0.02% hits | S. cerevisiae SKY197-pL101 polyadenylation reporter, beta-gal luminescence; efflux-impaired pdr1/pdr3 knockout yeast; score 100 = 6 SD above DMSO;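 active = lowest replicate activity score at least 50, where 100 means six control SD above control mean; inconclusive = lowest score under 50 but half or more replicates reach 50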;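 note: yeast exposed to compound for 9 h at 30 °C; higher score means more reporter readthrough which indicates perturbed polyadenylation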
# * hit, by the source's call; ? = inconclusive; . = not tested or not shown.
SMILES,HTR5A inv ag,OPRM1-OPRD1 ag,HTR5A ag ctr,NALP1 inh,OPRM1-OPRD1 inv,PolyA inhibitor
COc1ccc(C(C[N+](=O)[O-])c2c(C)[nH]n(-c3ccccc3)c2=O)cc1 (stereo unspecified),-5,-4,1,45*,20,-21
COc1cc2c(cc1OC)C(c1ccc(-c3cc(Cl)ccc3Cl)o1)=NCC2,-21,1,-2,8,-7,-14
CCN(CC)S(=O)(=O)c1ccc(C)c(N=C=S)c1,5,0,-2,4,2,-12
Cc1c(C(=O)Nc2c(C)n(C)n(-c3ccccc3)c2=O)oc2ccc(Cl)cc12,-38,-2,9,3,8,-12
CNC[C@@H](CC1CCCCC1)NC[C@H](CC(C)C)NCCc1cccc(C(F)(F)F)c1,-14,25*,13*,16,-140,0
Cc1noc(C)c1S(=O)(=O)N1CCC(C(=O)NC2CCN(Cc3ccccc3)CC2)CC1,11,1,-5,39*,-9,-15
CC(C)(C)C(=O)C(Cc1ccccc1)n1cncn1 (stereo unspecified),8,-2,-5,10,10,-37
Cc1cc(C(=O)CSc2ncnc3ccccc23)c(C)n1C1CC1,-15,-2,2,.,7,.
C=CCn1cc(-c2ccc(Cl)cc2)cc(C#N)c1=O,1,0,0,11,-1,3
Cc1ccc(C(C(=O)NC2CCCCC2)N2CCCC2)cc1 (stereo unspecified),6,-3,-2,24,15,-5
CCOc1ccccc1NS(=O)(=O)c1c(C)[nH]c(C)c1C(=O)N1CCCCC1,-9,-2,-3,4,13,4
CC(C)c1cc(C(=O)NNC(=S)NCc2ccco2)c(O)c(C(C)C)c1,-26,15,10*,-2,-74,-10
CCc1sc(C(=O)Nc2cc(S(=O)(=O)N3CCOCC3)ccc2OC)cc1C,-8,0,2,.,1,.
O=C(NC(=S)Nc1ccc(Cc2ccncc2)cc1)c1ccc(F)cc1,24,0,2,15,2,-23
COCCC(=O)Nc1ccc2c(c1)CN(C(=O)c1ccc(CSC)o1)CC2,-41,-2,11*,-1,10,-5
O=S(=O)(c1cccc2nsnc12)N1CCOCC1,3,0,-1,15,3,-6
COc1ccccc1C(c1c(N)n(C)c(=O)n(C)c1=O)C(C)[N+](=O)[O-] (stereo unspecified),.,.,.,.,.,6
O=C(COC(=O)CCNS(=O)(=O)c1ccccc1)Nc1ccc(OC(F)F)cc1,-11,-2,1,.,8,.
Cc1cc(N2CCC(C)CC2)nc(NCc2ccccc2)n1,16,4,-6,69*,-27,-5
CC(=O)c1cccc(NC(=O)NCc2ccccn2)c1,-33,1,1,2,-5,-1
O=C(Nc1ncn[nH]1)C(F)(F)C(F)F,5,-1,-1,-6,4,-7
CCOc1ccc(NC(=O)Cc2ccc(S(=O)(=O)N3CCCCC3)cc2)cc1OCC,14,-1,11*,.,5,.
COc1cc2c(cc1OC)C(c1ccc(-c3ccc(Cl)c(Cl)c3)o1)=NCC2,-3,4,11*,6,-20,-14
COc1ccccc1NC(=O)COC(=O)c1cc2c(s1)CCC2,13,1,0,.,-5,.
COc1ccc2c3c(ccc2c1)C(=O)/C(=C/O)CC3,-86,25*,22*,.,-120,.
SMILES,HTR5A inv ag,OPRM1-OPRD1 ag,HTR5A ag ctr,NALP1 inh,OPRM1-OPRD1 inv,PolyA inhibitor
ONC(=Nc1cccc(C(F)(F)F)c1)c1cccnc1,-11,-1,1,2,7,4
CCCCCCN(C(=O)CCl)c1ccccc1,-7,53*,64*,16,-271,-30
Cc1ccnn1CCC(=O)N1CCCC(CCC(=O)N2CCN(c3ccccn3)CC2)C1 (stereo unspecified),12,-3,-1,-15,14,-1
CCN(c1ccc(C)cc1C)S(=O)(=O)c1nnc(NC(=O)C(C)(C)C)s1,-38,6,9.9*,-1,-27,10
CN(C)S(=O)(=O)Nc1ccc(NS(=O)(=O)N(C)C)c(S(=O)(=O)c2ccccc2)c1,-7,0,2,27*,1,22
COCC1CCN(C(=O)c2cc(COc3ccc4c(c3)CCCC4)on2)C1 (stereo unspecified),-27,-7,2,27*,22,-9
CCOC(=O)Cn1cnc([N+](=O)[O-])n1,-19,0,7,.,-3,-20
COC(=O)c1ccc(NC(=S)N2CCCC2)cc1,-22,-2,5,-7,11,4
O=C(Nc1ncc(C(F)(F)F)cc1Cl)C1COc2ccccc2O1 (stereo unspecified),14,-2,-5,40*,9,20
O=C(CN1CC(c2ccccc2)CC1=O)Nc1ccc2c(c1)OCO2 (stereo unspecified),-36,0,14*,29,0,-6
CC1CCN(CCCNC(=O)c2cc3c(s2)-c2ccccc2OC3)CC1,-5,1,1,19,-7,-11
Cc1cccc(C)c1-n1nnnc1C(C)(C)N1CCN(N=O)CC1,-15,-1,1,37*,4,11
COC(Cc1nnc(SC)n1-c1ccc(Cl)cc1)OC,13,-2,-4,-1,11,20
COc1cccc(-c2nc(NCc3cccnc3)c3ccccc3n2)c1O,-39,-1,11*,15,5,17
CCN(CCCNC(=O)C1CCN(S(=O)(=O)c2cnc[nH]2)CC1)c1cccc(C)c1,-8,0,11*,11,-1,20
CCN(Cc1ccccc1)Cc1ccc(OCc2ccccc2)cc1,-3,2,1,38*,-11,-9
Cc1ccc(N(CC(=O)N/N=C/c2cc(C)n(-c3ccccc3)c2C)S(C)(=O)=O)c(C)c1,-16,-4,13*,14,15,-16
O=C(CNc1ccccc1)N/N=C/c1c[nH]c2ccccc12,-30,-1,13*,20,5,-2
Cc1ccc(-n2c(-c3ccncc3)nnc2-c2cccs2)cc1,-3,-3,1,.,13,0
